For part of these data: Potency and affinity values are given separately.

Holding throughout (design): scale not given: direction of the effect not stated beside the values
The target of assay [1] is Protein translocase subunit SecA (Escherichia coli (strain K12)) (UniProt P10408). In words: Assay to Identify E. coli SecA ATPase Inhibitors. To be noted: 30 µM. The class given is functional.
The target of assay [2] is T1, Ubiquitin-activating enzyme e1, putative (Leishmania donovani (strain BPK282A1)) (UniProt E9BSI1).
T1 sequence (whole entry): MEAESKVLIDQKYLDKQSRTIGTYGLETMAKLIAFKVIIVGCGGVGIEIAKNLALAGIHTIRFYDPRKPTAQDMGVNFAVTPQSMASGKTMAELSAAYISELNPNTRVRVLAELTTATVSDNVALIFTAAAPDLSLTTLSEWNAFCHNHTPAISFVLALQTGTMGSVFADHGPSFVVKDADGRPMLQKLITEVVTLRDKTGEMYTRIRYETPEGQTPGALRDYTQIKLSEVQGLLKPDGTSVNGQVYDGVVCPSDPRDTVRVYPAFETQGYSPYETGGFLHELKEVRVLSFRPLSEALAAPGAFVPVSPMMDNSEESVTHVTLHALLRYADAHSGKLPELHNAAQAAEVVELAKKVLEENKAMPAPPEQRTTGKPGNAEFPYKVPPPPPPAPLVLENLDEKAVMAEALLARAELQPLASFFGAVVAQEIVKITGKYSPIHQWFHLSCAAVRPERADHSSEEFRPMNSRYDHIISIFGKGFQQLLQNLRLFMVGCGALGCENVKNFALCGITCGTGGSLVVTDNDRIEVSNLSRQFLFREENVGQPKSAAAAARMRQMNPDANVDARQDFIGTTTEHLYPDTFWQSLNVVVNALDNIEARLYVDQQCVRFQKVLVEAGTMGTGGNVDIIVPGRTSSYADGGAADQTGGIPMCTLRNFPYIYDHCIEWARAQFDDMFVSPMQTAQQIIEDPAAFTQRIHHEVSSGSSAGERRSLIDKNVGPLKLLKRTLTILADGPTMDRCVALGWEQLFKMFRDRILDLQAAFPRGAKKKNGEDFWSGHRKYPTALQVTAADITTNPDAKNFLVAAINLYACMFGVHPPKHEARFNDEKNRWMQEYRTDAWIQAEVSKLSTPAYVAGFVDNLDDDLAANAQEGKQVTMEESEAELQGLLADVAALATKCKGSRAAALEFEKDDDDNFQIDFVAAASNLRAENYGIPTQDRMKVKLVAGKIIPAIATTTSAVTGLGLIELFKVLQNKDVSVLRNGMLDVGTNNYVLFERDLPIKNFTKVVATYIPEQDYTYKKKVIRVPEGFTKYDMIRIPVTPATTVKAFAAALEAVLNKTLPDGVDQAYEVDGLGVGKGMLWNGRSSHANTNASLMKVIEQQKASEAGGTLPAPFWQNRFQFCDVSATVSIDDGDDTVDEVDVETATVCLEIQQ
In words: Leishmania donovani Ubiquitin Activating Enzyme (LdE1). The class given is functional. To be noted: 30 µM.

Assay [3] concerns the target AMP-activated protein kinase, AMPK (Homo sapiens) (UniProt P54646+O43741+P54619+Q9UGJ0+Q9Y478+Q13131+Q9UGI9). In words: AMP-dependent Kinase enzyme assay. An in vitro enzyme assay that detects ADP turnover that is directly proportional to AMPK activity. This uses naive AMPK that is activated during the assay with MK-8722. The class given is functional. To be noted: 30 µM.

Assay [4] concerns the target Sialic acid-binding Ig-like lectin 9 (Homo sapiens) (UniProt Q9Y336). In words: Hs-Siglec9 ALPHAscreen SOP 20170721. To be noted: 10 µM.
A further assay concerns Trypanosoma cruzi. In words: Trypanosoma cruzi phosphomannomutase and mannose-1-phosphate guanylyltransferase assay. Type of assay: functional. To be noted: 10 µM.
Assay [5] has as its target T2, Arginase-2, mitochondrial (Homo sapiens) (UniProt P78540).
T2 sequence (whole entry): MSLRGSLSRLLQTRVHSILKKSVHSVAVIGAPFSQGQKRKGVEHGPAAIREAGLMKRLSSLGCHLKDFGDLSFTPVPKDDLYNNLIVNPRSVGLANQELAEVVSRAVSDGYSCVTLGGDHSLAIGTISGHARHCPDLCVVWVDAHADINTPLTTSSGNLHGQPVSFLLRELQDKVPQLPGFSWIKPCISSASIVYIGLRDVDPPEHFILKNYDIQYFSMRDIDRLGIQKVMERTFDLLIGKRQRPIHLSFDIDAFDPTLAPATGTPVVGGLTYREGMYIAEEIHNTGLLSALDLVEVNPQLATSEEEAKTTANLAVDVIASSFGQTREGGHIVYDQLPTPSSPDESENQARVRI
In words: in vitro enzyme assay to detect the production of urea directly proportional to the activity of Arginase II. Also: in the data most compounds retested in dose-response had high values. Particulars: 33.3 µM. The class given is functional.

Assay [6] deals with T3, Proteasome subunit beta (Trypanosoma cruzi) (UniProt O96673).
T3 sequence (whole entry): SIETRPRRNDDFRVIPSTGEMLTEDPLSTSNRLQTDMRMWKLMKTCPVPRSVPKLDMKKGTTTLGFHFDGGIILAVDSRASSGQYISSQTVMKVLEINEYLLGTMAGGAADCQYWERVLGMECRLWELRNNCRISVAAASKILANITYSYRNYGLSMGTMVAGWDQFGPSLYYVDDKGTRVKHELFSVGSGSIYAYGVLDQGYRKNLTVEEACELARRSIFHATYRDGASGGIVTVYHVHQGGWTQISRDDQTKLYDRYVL
In words: Trypanosoma cruzi proteasome chymotrypsin-like activity (TcProtChymo) assay. Also: in the data most compounds retested in dose-response had high values. Particulars: 9.37 µM. The class given is functional.

A further assay is filed under the species Homo sapiens. In words: To identify inhibition of the IFN signalling (Jak-Stat) pathway via expression of an eGFP reporter gene under the control of an IFN-stimulated response element (ISRE) containing MxA promoter. Type of assay: functional. Particulars: 30 µM.
In assay [7] the target is T4, Tyrosyl-tRNA synthetase, putative (Trypanosoma cruzi (strain CL Brener)) (UniProt Q4DSP6).
T4 sequence (whole entry): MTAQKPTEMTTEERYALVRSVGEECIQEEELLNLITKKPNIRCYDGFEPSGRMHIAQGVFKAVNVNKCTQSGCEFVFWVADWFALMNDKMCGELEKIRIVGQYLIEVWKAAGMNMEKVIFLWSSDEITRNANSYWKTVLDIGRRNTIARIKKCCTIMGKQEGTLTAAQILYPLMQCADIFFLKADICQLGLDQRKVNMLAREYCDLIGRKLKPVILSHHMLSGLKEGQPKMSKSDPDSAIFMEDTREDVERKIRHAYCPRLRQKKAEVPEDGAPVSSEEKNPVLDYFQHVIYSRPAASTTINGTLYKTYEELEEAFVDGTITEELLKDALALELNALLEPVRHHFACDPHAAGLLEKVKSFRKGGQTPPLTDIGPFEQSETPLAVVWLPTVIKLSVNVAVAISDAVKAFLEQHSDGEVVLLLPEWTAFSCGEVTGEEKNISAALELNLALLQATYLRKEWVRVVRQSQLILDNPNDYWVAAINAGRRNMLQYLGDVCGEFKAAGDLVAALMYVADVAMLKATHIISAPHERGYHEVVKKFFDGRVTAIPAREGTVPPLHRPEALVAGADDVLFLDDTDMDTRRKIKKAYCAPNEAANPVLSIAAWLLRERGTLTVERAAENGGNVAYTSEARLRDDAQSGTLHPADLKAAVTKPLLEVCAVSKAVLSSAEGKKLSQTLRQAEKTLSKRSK
In words: Trypanosoma cruzi tyrosyl tRNA synthetase (TcYRS) _High Tyrosine SOP. Also: in the data most compounds retested in dose-response had high values. Type of assay: functional. Particulars: 30 µM.

Assay [8] addresses T4, Tyrosyl-tRNA synthetase, putative (Trypanosoma cruzi (strain CL Brener)). In words: Trypanosoma cruzi tyrosyl tRNA synthetase (TcYRS) SOP. The class given is functional. To be noted: 30 µM.
Assay [9] addresses Chromo domain-containing protein 1 (Saccharomyces cerevisiae (strain ATCC 204508 / S288c) (Baker's yeast)) (UniProt P32657). In words: ScCHD-1 Enzyme Inhibition Assay. Also: in the data most compounds retested in dose-response had high values. The class given is functional. To be noted: 30 µM.

Sequence of Chromo domain-containing protein 1 (Saccharomyces cerevisiae (strain ATCC 204508 / S288c) (Baker's yeast)) (P32657 whole entry, the tested form may be a part): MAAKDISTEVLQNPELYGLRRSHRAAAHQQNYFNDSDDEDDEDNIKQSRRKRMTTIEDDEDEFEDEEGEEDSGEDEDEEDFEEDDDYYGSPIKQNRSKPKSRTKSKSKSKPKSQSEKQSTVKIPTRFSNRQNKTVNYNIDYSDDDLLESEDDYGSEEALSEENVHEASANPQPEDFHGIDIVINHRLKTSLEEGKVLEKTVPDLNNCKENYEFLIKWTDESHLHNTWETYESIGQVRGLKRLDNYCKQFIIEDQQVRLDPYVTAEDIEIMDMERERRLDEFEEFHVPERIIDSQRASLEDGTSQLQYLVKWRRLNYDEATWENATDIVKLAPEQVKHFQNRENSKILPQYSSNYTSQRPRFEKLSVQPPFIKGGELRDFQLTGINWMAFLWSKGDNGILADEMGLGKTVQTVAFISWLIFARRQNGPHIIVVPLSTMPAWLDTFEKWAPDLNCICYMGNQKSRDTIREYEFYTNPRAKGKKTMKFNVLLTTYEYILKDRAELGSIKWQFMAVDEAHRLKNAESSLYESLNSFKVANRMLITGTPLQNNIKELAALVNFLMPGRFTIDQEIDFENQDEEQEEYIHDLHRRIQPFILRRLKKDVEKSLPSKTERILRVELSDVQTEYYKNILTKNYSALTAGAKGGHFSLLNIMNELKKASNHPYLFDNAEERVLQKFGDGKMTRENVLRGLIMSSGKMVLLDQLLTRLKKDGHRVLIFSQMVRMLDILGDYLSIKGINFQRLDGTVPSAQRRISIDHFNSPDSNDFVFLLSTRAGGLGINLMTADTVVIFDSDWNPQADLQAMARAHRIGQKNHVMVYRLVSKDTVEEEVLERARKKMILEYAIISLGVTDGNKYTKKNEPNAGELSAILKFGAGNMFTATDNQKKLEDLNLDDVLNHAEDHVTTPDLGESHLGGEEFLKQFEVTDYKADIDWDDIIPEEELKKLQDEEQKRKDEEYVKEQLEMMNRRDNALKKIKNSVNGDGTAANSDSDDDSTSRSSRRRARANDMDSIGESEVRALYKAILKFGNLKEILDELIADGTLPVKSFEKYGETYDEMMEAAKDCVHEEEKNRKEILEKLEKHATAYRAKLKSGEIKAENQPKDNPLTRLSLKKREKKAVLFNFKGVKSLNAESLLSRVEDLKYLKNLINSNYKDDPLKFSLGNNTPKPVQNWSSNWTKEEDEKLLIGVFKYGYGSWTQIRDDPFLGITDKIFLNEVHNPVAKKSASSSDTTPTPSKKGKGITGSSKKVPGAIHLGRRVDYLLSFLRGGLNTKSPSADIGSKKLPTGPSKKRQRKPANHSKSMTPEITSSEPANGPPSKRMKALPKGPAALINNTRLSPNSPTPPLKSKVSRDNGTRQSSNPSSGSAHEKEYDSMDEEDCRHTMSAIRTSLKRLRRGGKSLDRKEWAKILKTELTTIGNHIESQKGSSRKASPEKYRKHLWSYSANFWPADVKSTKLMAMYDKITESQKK
Sequence of Sialic acid-binding Ig-like lectin 9 (Homo sapiens) (Q9Y336 whole entry): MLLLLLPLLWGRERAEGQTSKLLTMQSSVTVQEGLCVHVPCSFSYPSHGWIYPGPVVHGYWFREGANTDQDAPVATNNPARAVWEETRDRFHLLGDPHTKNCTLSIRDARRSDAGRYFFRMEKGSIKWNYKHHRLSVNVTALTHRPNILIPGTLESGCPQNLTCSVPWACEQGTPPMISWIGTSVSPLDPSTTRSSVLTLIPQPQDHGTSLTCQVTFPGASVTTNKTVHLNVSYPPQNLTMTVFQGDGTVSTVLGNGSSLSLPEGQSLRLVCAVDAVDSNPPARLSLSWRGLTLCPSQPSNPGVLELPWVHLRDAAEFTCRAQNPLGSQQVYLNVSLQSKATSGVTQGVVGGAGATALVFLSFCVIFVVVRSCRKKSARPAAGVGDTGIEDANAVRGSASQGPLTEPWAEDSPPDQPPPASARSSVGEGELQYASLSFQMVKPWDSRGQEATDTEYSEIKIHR
Sequence of Protein translocase subunit SecA (Escherichia coli (strain K12)) (P10408 whole entry): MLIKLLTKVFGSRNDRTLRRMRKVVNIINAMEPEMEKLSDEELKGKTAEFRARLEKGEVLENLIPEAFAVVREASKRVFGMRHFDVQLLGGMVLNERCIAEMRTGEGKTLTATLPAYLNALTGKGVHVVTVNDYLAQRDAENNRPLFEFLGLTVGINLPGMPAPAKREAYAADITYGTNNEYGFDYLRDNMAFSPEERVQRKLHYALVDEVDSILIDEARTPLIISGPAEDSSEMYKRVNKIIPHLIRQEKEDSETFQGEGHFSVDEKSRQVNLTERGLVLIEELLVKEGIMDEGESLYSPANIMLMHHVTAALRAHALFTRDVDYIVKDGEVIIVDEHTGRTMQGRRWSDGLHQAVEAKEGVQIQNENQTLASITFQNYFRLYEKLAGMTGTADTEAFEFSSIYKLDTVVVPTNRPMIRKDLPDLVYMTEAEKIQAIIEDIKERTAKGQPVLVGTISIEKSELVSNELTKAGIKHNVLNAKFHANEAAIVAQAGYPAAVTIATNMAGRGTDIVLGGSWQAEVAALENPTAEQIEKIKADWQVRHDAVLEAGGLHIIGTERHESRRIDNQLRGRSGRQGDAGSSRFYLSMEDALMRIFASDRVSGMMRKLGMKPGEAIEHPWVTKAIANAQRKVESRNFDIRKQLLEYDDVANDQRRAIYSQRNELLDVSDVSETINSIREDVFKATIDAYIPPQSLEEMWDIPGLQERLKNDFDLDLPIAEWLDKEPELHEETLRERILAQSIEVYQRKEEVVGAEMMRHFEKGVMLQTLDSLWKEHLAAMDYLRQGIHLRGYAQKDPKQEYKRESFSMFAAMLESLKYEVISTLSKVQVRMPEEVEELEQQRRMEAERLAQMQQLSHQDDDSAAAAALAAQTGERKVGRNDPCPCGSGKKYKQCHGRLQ

With `CC(C)NC(=O)[C@@H]1C[C@H](N)CN1C(=O)c1cc2c([nH]c1=O)CCCC2`, the Percent Effect was -2.48% in assay [1]; 6.94% in assay [2]; -2.43% in assay [3]; -9.13% in assay [4]; -1.46% with Trypanosoma cruzi; 1.77% in assay [5]. The Percent Effect is 17.7% in assay [6]; 3.48% in the assay listed under Homo sapiens; 4.21% in assay [7]; 7.69% in [8]; -3.08% in [9].
On to `COc1ccc(NC(=O)N2CCN(c3ncccn3)CC2)cn1`, for which the Percent Effect in assay [1] is -0.45%; in assay [2], 8.22%; in assay [3], 2.23%; in assay [4], -2.77%; with Trypanosoma cruzi, -3.53%; in assay [5], 3.64%. Further, the Percent Effect is 7.63% in [6]; 11.7% in the assay filed under Homo sapiens; 4.3% in [7]; 10% in [8]; -3.82% in [9].
Consider `CC(=O)N1CCCCC1c1nc(N)ncc1-c1ccccc1` (centres undefined), for which the Percent Effect in [1] was -3.36%; in assay [2] it was 13.3%; in assay [3], 9.28%; in assay [4] it was -4.89%; in the assay with Trypanosoma cruzi, 5.32%; in [5] it was 19.8%. In addition, the Percent Effect in [6] is 6.78%; in the assay filed under Homo sapiens, 8.42%; in assay [7], 6.38%; in assay [8] it was 14.1%; in assay [9] it was -3.68%.
Consider `CN1Cc2c(C(=O)Nc3cccnc3)ncn2-c2ccccc2S1(=O)=O`, for which the Percent Effect in assay [1] was -1.38%; in [2] it was -5.48%; in assay [3] it was -2.46%; in assay [4], 4.18%; with Trypanosoma cruzi, 0%; in [5] it was -4.39%. The Percent Effect in assay [6] is 7.79%; in the assay filed under Homo sapiens it was -3.68%; in assay [7] it was 0%; in assay [8], 6.17%; in [9] it was 0.964%.
In the case of `NS(=O)(=O)Cc1ccc(CNC(=O)NCC2CCOC2)cc1` (centres undefined), the Percent Effect was -1.97% in assay [1]; 7.79% in assay [2]; 5.79% in [3]; -1.36% in assay [4]; 1.86% with Trypanosoma cruzi; 3.58% in assay [5]. The Percent Effect is 5.09% in assay [6]; -5.41% in the assay filed under Homo sapiens; 2.86% in assay [7]; 18.8% in assay [8]; -8.13% in assay [9].
For `O=C(c1cc[nH]n1)N1CCCC1C1CCN(Cc2ccccc2)CC1` (centres undefined), the Percent Effect is -0.52% in assay [1]; -7.89% in [2]; 10.9% in [3]; 1.13% in assay [4]; -7.11% in the assay with Trypanosoma cruzi; 1.18% in assay [5]. Further, the Percent Effect in assay [6] was 16.6%; in the assay filed under Homo sapiens it was -0.106%; in [7] it was 4.25%; in [8] it was 7.79%; in [9], -1.17%.
For the compound `COc1ccc(CNC(C)c2cccc(Cl)c2)c(OC)c1OC` (centres undefined), the Percent Effect in [1] was -1.96%; in assay [2] it was 10.7%; in assay [3] it was -5.69%; in [4], 5.99%; with Trypanosoma cruzi, 6.52%; in assay [5], 4.69%. The Percent Effect in assay [6] is 5.58%; in the assay filed under Homo sapiens, 16.5%; in assay [7], 0.546%; in [8], 6.17%; in [9], -1.65%.
On to `COc1cccn(CC(=O)N(C)CCOc2cc(C)cc(C)c2)c1=O`, for which the Percent Effect is -5.42% in assay [1]; 8.22% in assay [2]; -63.8% in assay [3]; 11.9% in assay [4]; 2.98% in the assay with Trypanosoma cruzi; -12.8% in assay [5]. The Percent Effect was 15.2% in assay [6]; -0.398% in the assay listed under Homo sapiens; -2.08% in [7]; 3.7% in assay [8]; -0.823% in assay [9].
In the case of `O=C(NCCS(=O)(=O)N1CCc2ccccc21)c1c(O)cc(F)cc1F`, the Percent Effect in assay [1] was -5.35%; in [2], 2.6%; in assay [3], -0.496%; in assay [4], -10.7%; with Trypanosoma cruzi it was 4.41%; in assay [5], -6.11%. The Percent Effect is 8% in assay [6]; 4.49% in the assay filed under Homo sapiens; -12.4% in assay [7]; 0% in assay [8]; -23.1% in [9].

The record behind these values is ChEMBL document CHEMBL3988442, “University of Dundee, Small-Polar-MMV Screening Library” (2021).
